Results filed as inconclusive are left out. The source made the active and inactive calls. Unless noted, the call rests on the fitted dose curve; in most records, active means well fitted curve in the direction sought with a large enough effect; inconclusive means small, poorly fitted or top-dose-only effect, or another doubt; inactive means no such curve, though single readings can be large; an effect the other way counts as inactive or inconclusive. *1 amine or outer side, *2 acyl side, *3 side chain or, on linkers, in order; H or OH if unused. Where a SMILES comes first, the peptide text is derived from it. [ ]: non-standard residue; d: D form. X5 = CC(CC(O[*:1])C(=O)[*:2])C(=O)O; NMeV = CN[CH](C(=O)O)C(C)C; NMeA = CN[CH](C)C(=O)O; βAla = NCCC(=O)O
Tests used:
[1] = P-glycoprotein substrates identified in KB-8-5-11 adenocarcinoma cell line, qHTS therapeutic library screen (AID 1346987); further: nearly all actives have a fitted effect of over 65% in size; further: potency means the concentration at half of the fitted maximal effect
Outline: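 Human cervical adenocarcinoma KB-8-5-11 cells, selected in colchicine to over-express P-gp and assayed without it, were exposed for 72 h to titrated compounds. An ATP-based luminescent viability signal gave AC50.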

[2] = test system: Zika virus NS2B-NS3 protease (unlinked complex); test: Primary screen GU Rhodamine qHTS for Zika virus inhibitors: Unlinked NS2B-NS3 protease assay (AID 1347159); further: nearly all actives have a fitted effect of over 60% in size; further: potency means the concentration at half of the fitted maximal effect; on activity change, negative = inhibition: on the % scale 0 is the no-effect control and ±100 the full control effect
Outline: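 Percent inhibition came from the 15-min rise in Rhodamine110 fluorescence (1.5 microM substrate, ~15% conversion), normalized to no-inhibitor and no-enzyme wells and Hill-fitted. Unlinked protease, 25 nM, pH 8.0 Tris buffer; compounds up to 114 microM, 15-min preincubation.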

[3] = biological target: Cytochrome P450 2D6 (Homo sapiens) (UniProt P10635); test: Cytochrome P450 family 2 subfamily D member 6 (CYP2D6) small molecule antagonists: luciferase biochemical (cell-free) qHTS assay (AID 1645840; active means well fitted curve in the direction sought with a large enough effect in the repeat runs; an effect the other way counts as inactive or inconclusive; further: nearly all actives have a fitted effect of over 55% in size; further: potency means the concentration at half of the fitted maximal effect; on activity change, negative = inhibition: on the % scale 0 is the no-effect control and ±100 the full control effect)
Cytochrome P450 2D6 (Homo sapiens), sequence (P10635 whole entry, looked up): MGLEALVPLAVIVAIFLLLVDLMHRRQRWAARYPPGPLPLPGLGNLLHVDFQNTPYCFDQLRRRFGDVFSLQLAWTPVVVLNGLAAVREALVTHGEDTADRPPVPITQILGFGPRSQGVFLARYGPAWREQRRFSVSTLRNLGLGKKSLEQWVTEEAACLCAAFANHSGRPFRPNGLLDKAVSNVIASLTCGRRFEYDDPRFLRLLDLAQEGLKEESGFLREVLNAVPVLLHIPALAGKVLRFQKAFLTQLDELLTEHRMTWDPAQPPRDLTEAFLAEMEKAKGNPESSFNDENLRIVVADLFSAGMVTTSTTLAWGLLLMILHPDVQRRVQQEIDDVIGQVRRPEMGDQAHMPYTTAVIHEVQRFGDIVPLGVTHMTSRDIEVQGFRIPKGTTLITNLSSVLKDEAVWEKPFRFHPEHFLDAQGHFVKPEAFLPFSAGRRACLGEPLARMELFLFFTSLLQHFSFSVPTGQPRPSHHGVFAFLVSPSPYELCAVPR
Outline: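 P450-Glo CYP2D6 system: proluciferin substrate converted by enzyme to luciferin, read by luminescence proportional to activity. Enzyme-substrate mix with compound 10 min at room temperature, then NADPH regeneration 1 h before detection reagent.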

[4] = Primary qHTS for inhibitors of nuclear receptor binding SET domain protein 2 (NSD2) in an isogenic RCH-ACV NSD2 p.E1099K mutant (9B) (AID 1645876); further: nearly all actives have a fitted effect of over 70% in size; further: potency means the concentration at half of the fitted maximal effect
[5] = Primary qHTS for inhibitors of nuclear receptor binding SET domain protein 2 (NSD2) in an RCH-ACV wild type WT cells (2C) (AID 1645877); further: nearly all actives have a fitted effect of over 70% in size; further: potency means the concentration at half of the fitted maximal effect
[6] = qHTS drug screen for cell cycle checkpoint inhibitors in PARPi-resistant BRCA-mutant ovarian cancer cell lines. (AID 1963452; calls by dose curve); details: PEO1/OlaR viability, CellTiter-Glo luminescence, 96 h, stronger effect = lower value
Outline: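 PEO1, PEO4 and PEO1/OlaR ovarian cancer cells, 600 per well, exposed 96 h at 37C to a dilution series. Viability read by CellTiter-Glo luminescence, normalized to DMSO and empty wells; activity summarized as Z-AUC.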

[7] = test system: HEK293; test: Cytotoxic Profiling of Annotated Libraries Using Quantitative High-Throughput Screening (AID 1296008); details: Five cell lines viability, CellTiter-Glo ATP luminescence, 48-72 h; max response: stronger effect = lower value; further: nearly all actives have a fitted effect of over 60% in size; further: potency means the concentration at half of the fitted maximal effect; on max response: on the % scale 0 is the no-effect control and ±100 the full control effect
Outline: (§1)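 Compounds were pin-transferred onto cells and incubated 48 or 72 hr at 37 degree Celsius, 95% humidity. CellTiter-Glo was added, plates sat 10 min at room temperature, then ATP-coupled luminescence was imaged as the viability read-out.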

[8] = test system: KB-3-1; test: as above; details: Five cell lines viability, CellTiter-Glo ATP luminescence, 48-72 h; max response: stronger effect = lower value
Outline: as §1

[9] = test system: HeLa; test: Primary qHTS to identify gynecologic anti-cancer compounds using libraries of approved drugs and bioactive compounds (AID 1345084); details: Gynecologic cancer cell panel viability, ATPlite luminescence, 48 h; series mostly up to 57.5 µM; further: nearly all actives have a fitted effect of over 55% in size; further: potency means the concentration at half of the fitted maximal effect
Outline: (§2)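 Luminescence from the ATPlite ATP-monitoring reagent indicates viable cell number; lower signal means cytotoxicity. Cells received compound 16 h after seeding and were exposed for 48 h across five concentrations.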

[10] = test system: SKOV3; test: as above; details: Gynecologic cancer cell panel viability, ATPlite luminescence, 48 h; series mostly up to 57.5 µM
Outline: as §2

[11] = test system: CRL-7250; test: Cytotoxic Profiling of Annotated Libraries Using Quantitative High-Throughput Screening (AID 1296008); details: Five cell lines viability, CellTiter-Glo ATP luminescence, 48-72 h; max response: stronger effect = lower value; further: nearly all actives have a fitted effect of over 60% in size; further: potency means the concentration at half of the fitted maximal effect; on max response: on the % scale 0 is the no-effect control and ±100 the full control effect
Outline: as §1

[12] = test system: CRL-7250; test: qHTS assay to identify novel small-molecules to repurpose for Merkel cell carcinoma treatment (AID 1296009); details: MCC and control cell lines, CellTiter-Glo viability, 72 h; series mostly up to 92 µM; further: nearly all actives have a fitted effect of over 60% in size
Outline: (§3)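 Luminescence from CellTiter-Glo, read 10 min after addition at room temperature, reported viability following a 72 hr, 37 degree celsius treatment with NPC or MIPE compounds in titration; values normalized to plate controls.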

[13] = biological target: Cytochrome P450 2C9 (Homo sapiens) (UniProt P11712); test: Cytochrome P450 family 2 subfamily C member 9 (CYP2C9) small molecule antagonists: luciferase biochemical (cell-free) qHTS assay (AID 1645842; active means well fitted curve in the direction sought with a large enough effect in the repeat runs; an effect the other way counts as inactive or inconclusive; further: potency means the concentration at half of the fitted maximal effect; nearly all actives have a fitted effect of over 55% in size)
Cytochrome P450 2C9 (Homo sapiens), sequence (P11712 whole entry, looked up): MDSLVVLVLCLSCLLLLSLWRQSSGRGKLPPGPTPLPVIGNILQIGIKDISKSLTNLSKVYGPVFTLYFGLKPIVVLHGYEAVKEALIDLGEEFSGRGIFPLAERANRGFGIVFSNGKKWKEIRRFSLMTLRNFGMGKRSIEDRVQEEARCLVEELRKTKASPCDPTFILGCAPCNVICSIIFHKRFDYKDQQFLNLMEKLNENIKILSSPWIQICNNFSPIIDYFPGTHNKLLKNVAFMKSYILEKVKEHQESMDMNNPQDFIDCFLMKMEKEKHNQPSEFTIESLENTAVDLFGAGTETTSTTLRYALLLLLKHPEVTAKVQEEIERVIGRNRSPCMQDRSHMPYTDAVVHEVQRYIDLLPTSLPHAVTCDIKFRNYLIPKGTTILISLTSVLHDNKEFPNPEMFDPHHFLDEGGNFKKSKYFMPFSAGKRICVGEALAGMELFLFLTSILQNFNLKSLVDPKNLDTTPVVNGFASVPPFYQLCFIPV
Outline: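 P450-Glo CYP2C9 system: proluciferin substrate with enzyme in mix containing 0.4% BSA, 10 min at room temperature, then NADPH regeneration solution added and incubated 1 h at 37C. Detection reagent stopped reaction; luminescence read after 20 min as RLU.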

[14] = P-glycoprotein substrates identified in KB-3-1 adenocarcinoma cell line, qHTS therapeutic library screen (AID 1346986); further: nearly all actives have a fitted effect of over 60% in size
Outline: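 Using luminescence to quantify ATP, parental and P-gp-overexpressing KB cells were compared after 72 h compound titration. KB-8-5-11 was also run with the P-gp inhibitor tariquidar.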

[15] = test system: HACAT; test: qHTS assay to identify novel small-molecules to repurpose for Merkel cell carcinoma treatment (AID 1296009); details: MCC and control cell lines, CellTiter-Glo viability, 72 h; at 44.8 µM (top of the series) unless noted; further: nearly all actives have a fitted effect of over 60% in size
Outline: as §3

[16] = biological target: Catechol O-methyltransferase (Homo sapiens) (UniProt P21964); test: Confirmatory Screen for Target Class Profiling of Small Molecule Inhibitors of Methyltransferases (AID 1745852; calls by dose curve); details: MTase-Glo luminescence, SAH detection, recombinant enzyme; measured here: COMT max response; stronger effect = lower value
Catechol O-methyltransferase (Homo sapiens), sequence (P21964 whole entry, looked up): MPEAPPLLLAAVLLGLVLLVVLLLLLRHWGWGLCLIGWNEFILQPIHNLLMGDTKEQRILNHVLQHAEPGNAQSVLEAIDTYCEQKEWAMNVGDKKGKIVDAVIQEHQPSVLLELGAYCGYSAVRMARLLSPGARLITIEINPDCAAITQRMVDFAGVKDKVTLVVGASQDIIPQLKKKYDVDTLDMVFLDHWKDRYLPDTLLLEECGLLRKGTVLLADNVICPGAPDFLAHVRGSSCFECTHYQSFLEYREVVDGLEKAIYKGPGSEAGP

[17] = biological target: Guanidinoacetate N-methyltransferase (Homo sapiens) (UniProt Q14353); test: as above; details: activity change, negative = inhibition: at 57.3 µM (top of the series) unless noted
[18] = biological target: Nicotinamide N-methyltransferase (Homo sapiens) (UniProt P40261); test: as above; details: MTase-Glo luminescence, SAH detection, recombinant enzyme; measured here: NNMT max response; stronger effect = lower value
Nicotinamide N-methyltransferase (Homo sapiens), sequence (P40261 whole entry, looked up): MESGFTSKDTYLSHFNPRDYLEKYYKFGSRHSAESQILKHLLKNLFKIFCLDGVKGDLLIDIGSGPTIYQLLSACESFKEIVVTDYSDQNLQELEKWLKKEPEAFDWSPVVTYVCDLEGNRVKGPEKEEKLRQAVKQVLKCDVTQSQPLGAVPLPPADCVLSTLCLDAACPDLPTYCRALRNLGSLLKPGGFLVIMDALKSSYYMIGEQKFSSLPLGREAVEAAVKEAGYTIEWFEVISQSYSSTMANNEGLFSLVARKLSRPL

[19] = biological target: Phenylethanolamine N-methyltransferase (Homo sapiens) (UniProt P11086); test: as above; details: MTase-Glo luminescence, SAH detection, recombinant enzyme; measured here: PNMT max response; stronger effect = lower value
Phenylethanolamine N-methyltransferase (Homo sapiens), sequence (P11086 whole entry, looked up): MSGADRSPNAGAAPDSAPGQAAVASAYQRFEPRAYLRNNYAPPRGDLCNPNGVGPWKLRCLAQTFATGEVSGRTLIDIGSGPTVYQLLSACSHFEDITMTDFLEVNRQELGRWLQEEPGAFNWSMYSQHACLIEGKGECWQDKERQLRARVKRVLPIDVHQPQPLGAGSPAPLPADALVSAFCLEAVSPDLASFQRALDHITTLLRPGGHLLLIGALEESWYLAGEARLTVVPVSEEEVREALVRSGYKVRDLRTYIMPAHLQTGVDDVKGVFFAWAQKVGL

[20] = test system: NIH3T3; test: qHTS assay to identify novel small-molecules to repurpose for Merkel cell carcinoma treatment (AID 1296009); details: MCC and control cell lines, CellTiter-Glo viability, 72 h; at 44.8 µM (top of the series) unless noted; further: nearly all actives have a fitted effect of over 60% in size
Outline: as §3

[21] = measured here: PEO1 parental Z-AUC

NC(=O)[C@@H](CC1CC1)[C@@H](CCC(F)(F)F)C(=O)N[C@H]1N=C(c2ccccc2)c2cccc(F)c2NC1=O
-0.643: Z-AUC [6, 21]
inactive: Potency [1] | Potency [2] | Potency [3] | Potency [4] | Potency [5] | Z-AUC [6] -1.08 | max response [7] 0.706% | max response [8] 4.24% | Potency [9] | Potency [10]
-1.43: Z-AUC ([6]; measured here: PEO4 Z-AUC)

O=C1CN=C(c2cccc(Br)c2)c2oc3ccccc3c2N1
inactive: Potency [3] | outcome [11] | Potency [12]
active: Potency [1] 14.6 µM | Potency [4] 9.16 µM | Potency [5] 6.49 µM

C[C@]12CC[C@H](O)CC1=CC[C@@H]1C2CC[C@]2(C)[C@@H](C3=CC(=O)OC3)CC[C@]12O (stereo partly specified)
inactive: Potency [2]
active: Potency [1] 10.1 µM | Potency [4] 3.19 µM | Potency [5] 4.5 µM | Potency [11] 5.08 µM

CO/C1=C\C(C)=C\[C@@H](C)[C@@H](O)[C@@H](C)C/C(C)=C/C=C/[C@H](OC)[C@@H]([C@@H](C)[C@@H](O)[C@H](C)[C@@]2(O)C[C@@H](O)[C@H](C)[C@@H](C(C)C)O2)OC1=O
inactive: Potency [2]
active: Potency [1] 0.109 µM | Potency [4] 0.0483 µM | Potency [5] 0.0305 µM | Potency [11] 0.0862 µM | Potency [8] 0.0611 µM

O=C(NCCN1CCC2(CC1)C(=O)NCN2c1cccc(F)c1)c1ccc(F)c(F)c1
inactive: Potency [2] | outcome [11] | Potency [12] | Potency [9] | Potency [10]
active: Potency [1] 16.4 µM | Potency [4] 23 µM | Potency [5] 14.5 µM

CC/C=C/C=C/C1(C)OC(OC)=C(C(=O)C2C(C)C(=O)c3cc(OC)c(O)c(O)c3C2(C)O)C1=O (stereo unspecified)
active: Potency [2] 6.31 µM | Potency [5] 7.09 µM
inactive: max response [11] -16.8%

CC[C@@H]1C[C@H]2CC[C@H](O2)[C@H](C)C(=O)O[C@@H](C)C[C@@H]2CC[C@@H](O2)[C@@H](C)C(=O)O[C@H](C)C[C@H]2CC[C@H](O2)[C@H](C)C(=O)O[C@@H](C)C[C@@H]2CC[C@@H](O2)[C@@H](C)C(=O)O1
active: Potency [1] 1.22 µM | Potency [4] 0.0216 µM | Potency [5] 0.0242 µM | Potency [11] 0.432 µM | Potency [9] 0.562 µM | Potency [10] 0.562 µM

CC[C@@H](C)[C@H]1C(=O)O[C@H](C(C)C)C(=O)N(C)[C@@H](C(C)C)C(=O)O[C@H](C(C)C)C(=O)N(C)[C@@H](C(C)C)C(=O)O[C@H](C(C)C)C(=O)N1C
active: Potency [1] 4.32 µM | Potency [4] 2.16 µM | Potency [5] 1.53 µM | Potency [11] 3.85 µM
inactive: Potency [2]

CCOC(=O)c1ccc(-c2ccc(OC(=O)N(C)Cc3cccc(-c4ccncc4)c3)cc2)cc1
inactive: Potency [1] | Potency [2] | Potency [4] | Potency [5] | max response [8] 1.19% | Potency [9] | Potency [10]
active: Potency [3] 6.74 µM | Potency [13] 0.952 µM | Potency [7] 9.2 µM

CCC(C)C1NC(=O)C2CCCN2C(=O)C(CC(C)C(=O)O)OC(=O)CCNC(=O)C(C)N(C)C(=O)C(C(C)C)N(C)C1=O (stereo unspecified) (cyclo([X5]PI[NMeV][NMeA][βAla]); configuration not given here)
inactive: Potency [14] | Potency [1] | Potency [4] | Potency [5] | max response [11] -24.2% | Potency [10]

CCC1CC2CN3CCc4c([nH]c5ccccc45)C(C(=O)OC)(C2)C13 (stereo unspecified)
inactive: Potency [14] | Potency [1] | Potency [4] | Potency [5] | max response [11] 3.09% | outcome [8] | Potency [9]

Cc1ccc(Cn2nc(C(=O)N[C@@H]3C(C)(C)[C@@H]4CC[C@@]3(C)C4)cc2-c2ccc(Cl)c(C)c2)cc1
inactive: Potency [1] | Potency [2] | Potency [3] | Potency [4] | Potency [5] | max response [11] 0.138% | max response [8] 0.44% | Potency [9] | Potency [10]

C=C1C(=O)OC2/C=C(\COO)CC/C=C(\COC(C)=O)CC(OC(=O)C(C)CC)C12 (stereo unspecified)
inactive: Potency [2] | outcome [15] inactive [at 17.4 µM] | Potency [9]
active: Potency [4] 6.32 µM | Potency [11] 7.96 µM

CCCCOC(=O)c1ccnc2cc(C(OCCN3CCCCC3)c3ccccc3Cl)sc12 (stereo unspecified)
inactive: max response [11] -4.2% | outcome [15] | Potency [9] | Potency [10]
-22.8%: activity [18]
6.41%: activity change, negative = inhibition [17]
-16.1%: activity [19]
-6.9%: activity [16]
active: Potency [4] 23 µM

C[C@@H](CN1CCC2(CC1)C(=O)NCN2c1cccc(F)c1)NC(=O)c1ccc(Br)cc1
active: Potency [3] 4.77 µM | Potency [13] 9.52 µM | Potency [4] 11.5 µM
inactive: Potency [2] | outcome [11] | Potency [12] | Potency [9]

CC[C@@H]1/C=C/C=C/C[C@H](C)C(O)[C@](C)(O)C(=O)[C@H](C)C(O)[C@H](C)C(=O)[C@H](C)[C@@H](O)[C@H](C)/C=C/C(=O)O[C@H]2[C@@H](C)[C@@H](CC1)O[C@]1(O[C@H](C[C@H](C)O)[C@H](C)CC1=O)[C@@H]2C (stereo partly specified)
active: Potency [4] 0.123 µM | Potency [7] 0.0174 µM | Potency [8] 0.0491 µM

C[C@H](Nc1ncnc2nc[nH]c12)c1nc2ccc(F)cc2c(=O)n1-c1ccccc1
0.609: Z-AUC [6, 21]
inactive: Potency [2] | Z-AUC [6] 0.252 | max response [11] -36.2% | max response [8] -3.18% | Potency [9] | Potency [10]
0.915: Z-AUC ([6]; measured here: PEO4 Z-AUC)
active: Potency [3] 15.1 µM | Potency [13] 12 µM

c1ccc(C2(c3ccccc3)OC[C@@H]([C@H]3CCCCN3)O2)cc1
inactive: max response [11] -2.49% | Potency [9] | Potency [10]
active: Potency [3] 0.849 µM

C[C@]12CC[C@H](O[C@@H]3O[C@H](CO)[C@@H](O)[C@H](O)[C@H]3O)CC1=CC[C@@H]1C2CC[C@]2(C)[C@@H](C3=CC(=O)OC3)CC[C@]12O (stereo partly specified)
inactive: Potency [2]
active: Potency [1] 4.85 µM | Potency [4] 2.42 µM | Potency [5] 5.41 µM | Potency [11] 3.43 µM

O=C1CN=C(c2ccccc2Cl)c2cc(Br)ccc2N1
active: Potency [3] 13.5 µM | Potency [4] 23 µM
inactive: max response [11] -11.2% | outcome [20] | Potency [9]

Source: PubChem BioAssay (NCATS)
